PubChem BioAssay (NCI)
About 79,000 compounds went through this panel and 15% of them were active in at least one assay; those are over-represented in the sample as a whole. The source made the active and inactive calls. Rule as the data show it: active = growth inhibition above about 70%; inactive = the rest.

Legend:
[1] = NCI Yeast Anticancer Drug Screen. Data for the rad52 strain (AID 147);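 also: 0% = growth of vehicle-treated control cultures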; conditions: S. cerevisiae rad52 mutant growth inhibition, stronger effect = higher value
Method in brief: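 DNA repair-defective yeast; compound exposure; growth scored against vehicle controls.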

[2] = NCI Yeast Anticancer Drug Screen. Data for the wt1 strain (AID 149);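 also: 0% = growth of vehicle-treated wt1 cultures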; conditions: S. cerevisiae wt1 strain (SPY 50644) growth inhibition, stronger effect = higher value
Method in brief: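 Each compound is tested on wt1 yeast and the loss of growth versus vehicle gives the inhibition value.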

[3] = NCI Yeast Anticancer Drug Screen. Data for the rad50EPP+ strain (AID 151);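 also: 0% = growth of vehicle-treated control cultures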; conditions: S. cerevisiae rad50 mutant strain, stronger effect = higher value
Method in brief: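 rad50EPP+ yeast treated with test compounds. Readout: growth vs vehicle control.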

[4] = NCI Yeast Anticancer Drug Screen. Data for the mgt1 strain (AID 153); conditions: S. cerevisiae mgt1 mutant growth inhibition, stronger effect = higher value
Method in brief: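 Growth inhibition relative to vehicle controls was scored for the mgt1 yeast strain after compound exposure.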

[5] = NCI Yeast Anticancer Drug Screen. Data for the rad50 strain (AID 155);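 also: 0% = growth of vehicle-only cultures of the same strain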; conditions: S. cerevisiae rad50 strain growth inhibition, stronger effect = higher value
Method in brief: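 Vehicle-treated cultures provide the reference for the growth inhibition reported for compound-exposed, repair-deficient yeast.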

[6] = NCI Yeast Anticancer Drug Screen. Data for the mec2-1 strain (AID 157); conditions: S. cerevisiae mec2-1 strain, stronger effect = higher value
Method in brief: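 Growth inhibition is read against vehicle-treated controls after compound exposure of the mec2-1 yeast strain, which is defective in DNA damage repair or cell cycle control.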

[7] = NCI Yeast Anticancer Drug Screen. Data for the rad14 strain (AID 159);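 also: 0% = growth of vehicle-treated control cultures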; conditions: S. cerevisiae rad14 strain growth inhibition, stronger effect = higher value
Method in brief: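 Inhibition of growth is reported for a repair-deficient yeast mutant following compound treatment, calculated relative to cultures that received vehicle.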

[8] = NCI Yeast Anticancer Drug Screen. Data for the sgs1 mgt1 strain (AID 161);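 also: 0% = growth of cultures given vehicle only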; conditions: S. cerevisiae sgs1 mgt1 strain, stronger effect = higher value
Method in brief: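 Growth of a repair-deficient yeast mutant was monitored after compound treatment and expressed as inhibition relative to vehicle-treated cultures.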

[9] = NCI Yeast Anticancer Drug Screen. Data for the CLN2oe strain (AID 163);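 also: 0% = growth of vehicle-only control cultures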; conditions: S. cerevisiae CLN2oe strain, stronger effect = higher value
Method in brief: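 Compound-treated yeast; growth vs vehicle ctrl = % inhibition. Genetically altered strain (cell-cycle control).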

[10] = NCI Yeast Anticancer Drug Screen. Data for the cln2 rad14 strain (AID 165);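 also: 0% = growth equal to vehicle treated cultures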; conditions: S. cerevisiae cln2 rad14 strain, stronger effect = higher value
Method in brief: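 Growth inhibition, relative to vehicle-treated controls, is the read-out. The test organism is a yeast strain with defined genetic alterations, cln2 rad14.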

[11] = NCI Yeast Anticancer Drug Screen. Data for the bub3 strain (AID 167); conditions: S. cerevisiae bub3 mutant strain, stronger effect = higher value
Method in brief: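 Mutant yeast screening strain plus compound; vehicle-treated cultures serve as the 0% inhibition reference.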

[12] = NCI Yeast Anticancer Drug Screen. Data for the wt2 strain (AID 169); conditions: S. cerevisiae wt2 strain growth inhibition, stronger effect = higher value
Method in brief: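 Compound exposure of yeast; growth compared with vehicle controls; inhibition reported.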

[13] = NCI Yeast Anticancer Drug Screen. Data for the mlh1 strain (AID 171);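 also: 0% = growth of vehicle-treated control cultures of the same strain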; conditions: S. cerevisiae mlh1 strain growth inhibition, stronger effect = higher value
Method in brief: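 Compounds are applied to a genetically altered yeast strain, and its growth is compared with that of vehicle-treated cultures to give percent inhibition.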

[14] = NCI Yeast Anticancer Drug Screen. Data for the sgs1 strain (AID 173);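 also: 0% = growth of vehicle-only control cultures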; conditions: S. cerevisiae sgs1 mutant, stronger effect = higher value
Method in brief: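 Compounds applied to genetically altered yeast; growth compared with vehicle-treated cultures to give % inhibition.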

[15] = NCI Yeast Anticancer Drug Screen. Data for the mlh1 rad18 strain (AID 175); conditions: S. cerevisiae mlh1 rad18 strain growth inhibition, stronger effect = higher value
Method in brief: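 Cells of a genetically altered yeast strain, deficient in DNA damage repair, were treated with compound. Their growth was then compared with that of vehicle-treated cultures to give inhibition.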

[16] = NCI Yeast Anticancer Drug Screen. Data for the rad18 strain (AID 177); conditions: S. cerevisiae rad18 mutant growth inhibition, stronger effect = higher value
Method in brief: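 Compounds are applied to a repair-deficient yeast strain, and growth is compared with that of vehicle-treated cultures to give percent inhibition.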

[17] = at 5.0 µM (retest, dose inferred, filed as 0.5)
[18] = at 50.0 µM (retest, dose inferred, filed as 5.0)

Measured: growth inhibition

Cc1c(C(=O)C(=O)c2ccccc2)c(C)c(C(=O)C(=O)c2ccccc2)c(C)c1C(=O)C(=O)c1ccccc1
active: [5]; [18] 86% | [6]; [18] 90% | [8]; [18] 86% | [8]; at 50.0 µM 75.7% | [10]; [17] 94% | [10]; [18] 84% | [11]; [17] 97% | [11]; [18] 91% | [15]; [18] 87% | [15]; at 50.0 µM 72.5%
inactive: [1]; at 1.2 µM -4% | [1]; at 3.7 µM -5% | [1]; at 11.0 µM -7% | [1]; at 33.0 µM -17% | [1]; at 100.0 µM -14% | [2]; at 1.2 µM 0% | [2]; at 3.7 µM 1% | [2]; at 11.0 µM -1% | [2]; at 33.0 µM -4% | [2]; at 100.0 µM -5% | [3]; at 1.2 µM 0% | [3]; at 3.7 µM -1% | [3]; at 11.0 µM -3% | [3]; at 33.0 µM -5% | [3]; at 100.0 µM -17% | [4]; at 1.2 µM -2% | [4]; at 3.7 µM -2% | [4]; at 11.0 µM -5% | [4]; at 33.0 µM -21% | [4]; at 100.0 µM -9% | [5]; at 1.2 µM -11% | [5]; at 3.7 µM -21% | [5]; [17] 11% | [5]; at 11.0 µM -29% | [5]; at 33.0 µM -12% | [5]; at 50.0 µM 54.1% | [5]; at 100.0 µM -19% | [6]; at 1.2 µM -2% | [6]; at 3.7 µM 1% | [6]; [17] 18% | [6]; at 11.0 µM -1% | [6]; at 33.0 µM -3% | [6]; at 50.0 µM 61.4% | [6]; at 100.0 µM -11% | [7]; at 1.2 µM -2% | [7]; at 3.7 µM -3% | [7]; at 11.0 µM -4% | [7]; at 33.0 µM -8% | [7]; at 100.0 µM -13% | [8]; [17] -5% | [9]; at 1.2 µM 1% | [9]; at 3.7 µM -5% | [9]; at 11.0 µM -5% | [9]; at 33.0 µM -10% | [9]; at 100.0 µM -13% | [10]; at 50.0 µM 63.1% | [11]; at 1.2 µM -2% | [11]; at 3.7 µM 0% | [11]; at 11.0 µM -2% | [11]; at 33.0 µM -8% | [11]; at 50.0 µM 56.4% | [11]; at 100.0 µM -16% | [12]; at 1.2 µM -3% | [12]; at 3.7 µM -1% | [12]; at 11.0 µM -4% | [12]; at 33.0 µM -6% | [12]; at 100.0 µM -10% | [13]; at 1.2 µM 1% | [13]; at 3.7 µM 1% | [13]; at 11.0 µM 1% | [13]; at 33.0 µM -3% | [13]; at 100.0 µM -8% | [14]; at 1.2 µM 0% | [14]; at 3.7 µM 0% | [14]; at 11.0 µM -4% | [14]; at 33.0 µM -5% | [14]; at 100.0 µM -13% | [15]; [17] 9% | [16]; at 1.2 µM -3% | [16]; at 3.7 µM -4% | [16]; at 11.0 µM -6% | [16]; at 33.0 µM -13% | [16]; at 100.0 µM -20%

COc1cc(C2SCC(=O)N2c2ccc(-c3ccc(-n4c(-c5ccccc5)nc5ccccc5c4=O)cc3)cc2)cc(OC)c1OC (stereo unspecified)
inactive: [1]; at 1.2 µM -3% | [1]; at 3.7 µM -1% | [1]; at 11.0 µM 1% | [1]; at 33.0 µM 1% | [1]; at 100.0 µM -5% | [2]; at 1.2 µM 0% | [2]; at 3.7 µM 0% | [2]; at 11.0 µM 0% | [2]; at 33.0 µM -2% | [2]; at 100.0 µM -8% | [3]; at 1.2 µM -2% | [3]; at 3.7 µM -1% | [3]; at 11.0 µM 3% | [3]; at 33.0 µM 4% | [3]; at 100.0 µM -1% | [4]; at 1.2 µM -1% | [4]; at 3.7 µM 0% | [4]; at 11.0 µM -2% | [4]; at 33.0 µM -3% | [4]; at 100.0 µM -7% | [5]; at 1.2 µM -2% | [5]; at 3.7 µM 2% | [5]; [17] -1% | [5]; at 11.0 µM 1% | [5]; at 33.0 µM 3% | [5]; [18] 13% | [5]; at 50.0 µM 25.9% | [5]; at 100.0 µM 1% | [6]; at 1.2 µM 0% | [6]; at 3.7 µM 0% | [6]; [17] 2% | [6]; at 11.0 µM 2% | [6]; at 33.0 µM 4% | [6]; [18] 3% | [6]; at 50.0 µM 19.6% | [6]; at 100.0 µM -2% | [7]; at 1.2 µM 0% | [7]; at 3.7 µM 0% | [7]; at 11.0 µM 4% | [7]; at 33.0 µM 6% | [7]; at 100.0 µM 4% | [8]; [17] 8% | [8]; [18] 7% | [8]; at 50.0 µM 21.6% | [9]; at 1.2 µM 5% | [9]; at 3.7 µM 7% | [9]; at 11.0 µM 9% | [9]; at 33.0 µM 10% | [9]; at 100.0 µM -2% | [10]; [17] 32% | [10]; [18] 13% | [10]; at 50.0 µM 52.4% | [11]; at 1.2 µM -1% | [11]; at 3.7 µM 4% | [11]; [17] 6% | [11]; at 11.0 µM 17% | [11]; at 33.0 µM 27% | [11]; at 100.0 µM 41% | [12]; at 1.2 µM -1% | [12]; at 3.7 µM -2% | [12]; at 11.0 µM -2% | [12]; at 33.0 µM -3% | [12]; at 100.0 µM -8% | [13]; at 1.2 µM -1% | [13]; at 3.7 µM 0% | [13]; at 11.0 µM 1% | [13]; at 33.0 µM -1% | [13]; at 100.0 µM -3% | [14]; at 1.2 µM -3% | [14]; at 3.7 µM -1% | [14]; at 11.0 µM 2% | [14]; at 33.0 µM -1% | [14]; at 100.0 µM -7% | [15]; [17] 6% | [15]; [18] 37% | [15]; at 50.0 µM 19.4% | [16]; at 1.2 µM -3% | [16]; at 3.7 µM 0% | [16]; at 11.0 µM 0% | [16]; at 33.0 µM 3% | [16]; at 100.0 µM 1%
active: [11]; [18] 73% | [11]; at 50.0 µM 71.7%
